# Test results taken from PubChem BioAssay (NCATS).
# Records with an inconclusive call do not appear. Active and inactive are the calls of the source. Calls follow the shape of the dose curve; as a rule, active = well fitted curve in the direction sought with a large enough effect; inconclusive = small, poorly fitted or top-dose-only effect, or another doubt; inactive = no such curve, though single readings can be large; an effect the other way counts as inactive or inconclusive.
# Key:
# [1] = qHTS of pediatric cancer cell lines to identify multiple opportunities for drug repurposing: Primary screen for SK-N-SH cells (AID 1347098); details: SK-N-SH viability, CellTiter-Glo luminescence, 48 h; also: potency is read from the fitted curve at half-maximal effect; nearly all actives have a fitted effect of over 65% in size
# Summary of the method: (§1)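 Cells (500-1,000/well) rested 5 h, then received compounds for 48 h; metabolically active cells were measured by CellTiter-Glo luminescence. Final concentrations spanned up to 46 µM (MIPE, 11-point) or 0.59 nM-46 µM (NPC, 8-point) in primary screens, 11-point in follow-ups.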
# [2] = qHTS of pediatric cancer cell lines to identify multiple opportunities for drug repurposing: Primary screen for BT-12 cells (AID 1347101); details: BT-12 viability, CellTiter-Glo luminescence, 48 h; also: potency is read from the fitted curve at half-maximal effect; nearly all actives have a fitted effect of over 25% in size
# Summary of the method: as §1
# [3] = qHTS of pediatric cancer cell lines to identify multiple opportunities for drug repurposing: Primary screen for Rh18 cells (AID 1347102); details: Rh18 rhabdomyosarcoma viability, CellTiter-Glo luminescence, 48 h; also: potency is read from the fitted curve at half-maximal effect; nearly all actives have a fitted effect of over 65% in size
# Summary of the method: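 Viability after 48 h compound treatment at 37C, 500-1,000 cells/well, read as ATP luminescence with CellTiter-Glo. Primary screens used 11-point (MIPE, 0.78 nM-46 µM) or 8-point (NPC, 0.59 nM-46 µM) final concentrations; follow-up screens used 11-point dilutions.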
# [4] = qHTS of pediatric cancer cell lines to identify multiple opportunities for drug repurposing: Primary screen for OHS-50 cells (AID 1347103); details: OHS-50 osteosarcoma viability, CellTiter-Glo luminescence, 48 h; also: potency is read from the fitted curve at half-maximal effect; nearly all actives have a fitted effect of over 40% in size
# Summary of the method: as §1
# [5] = qHTS of pediatric cancer cell lines to identify multiple opportunities for drug repurposing: Primary screen for RD cells (AID 1347104); details: RD rhabdomyosarcoma viability, CellTiter-Glo luminescence, 48 h; also: potency is read from the fitted curve at half-maximal effect; nearly all actives have a fitted effect of over 55% in size
# From the text: Drug repurposing or repositioning has been offered as a strategy for drug development in oncology programs. This approach has special potential for childhood cancers and other rare or orphan diseases, where the expected return on new drug development has been a disincentive to pharmaceuticals. […] In this project we exploit the poly-pharmacology of drugs to discover new indications via phenotypic screening of a panel of 19 well-characterized cell lines derived from solid tumors seen in children and adolescents. […] We employed a titration-based paradigm (quantitative high-throughput screening or qHTS), where all compounds were tested at multiple concentrations for their effect on cell viability. […] We screened the NIH Chemical Genomics Center (NCGC) Pharmaceutical Collection (NPC) and Mechanism Interrogation Plate (MIPE) small molecule collections of approved and investigational compounds against these cell lines; and measured metabolically active cells after 48 hours of compound treatment as a proxy for cell viability. […] Assay Submitter: Nathalia J. Martinez, National Center for Advancing Translational Sciences, National Institutes of Health, Rockville, MD, USA; email: natalia.martinez@nih.gov Shen, M et al. Quantitative high-throughput phenotypic screening of pediatric cancer cell lines identifies multiple opportunities for drug repurposing. […]
# [6] = biological target: N-terminal Xaa-Pro-Lys N-methyltransferase 1 (Homo sapiens) (UniProt Q9BV86); test: qHTS Assay for Inhibitors of N-terminal methyltransferase 1 (NTMT1): LOPAC validation of the NTMT1 SAHH-coupled ThioGlo3 Assay (AID 1347143); details: recombinant NTMT1, SAHH-coupled ThioGlo3 fluorescence; series mostly up to 114 µM;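 also: SAH from peptide methylation measured as thiol fluorescence via SAHH coupling and ThioGlo3; nearly all actives have a fitted effect of over 70% in size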
# Summary of the method: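 Steps: dispense 125nM NTMT1; pin-transfer test compounds at several concentrations, with 1uM RCC1-6 peptide as control; incubate 1 min; start with reagent holding 100uM SAM, 10uM SAHH, 15uM ThioGlo3; read at 0 and 30 min.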
# [7] = test system: Zika virus NS2B-NS3 protease (unlinked); test: Optimization of GU AMC qHTS for Zika virus inhibitors: Unlinked NS2B-NS3 protease assay (AID 1347151); details: recombinant ZIKV NS2B-NS3 protease, fluorogenic AMC substrate; series mostly up to 52.5 µM; also: nearly all actives have a fitted effect of over 80% in size
# Summary of the method: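 Percent inhibition is derived from the 15-min change in AMC fluorescence, normalized against no-inhibitor and no-enzyme controls, then fitted to a 4-parameter Hill curve. Aprotinin was the intraplate control.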
# Chain of N-terminal Xaa-Pro-Lys N-methyltransferase 1 (Homo sapiens) (Q9BV86 whole entry, looked up): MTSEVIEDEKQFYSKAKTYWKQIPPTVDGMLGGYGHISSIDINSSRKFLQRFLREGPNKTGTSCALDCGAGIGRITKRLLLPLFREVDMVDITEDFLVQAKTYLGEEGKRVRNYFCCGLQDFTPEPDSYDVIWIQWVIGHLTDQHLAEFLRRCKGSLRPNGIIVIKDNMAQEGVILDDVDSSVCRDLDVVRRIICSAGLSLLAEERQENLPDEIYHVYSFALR
smiles,measurement,setting,value
CN[C@H]1CC[C@@H](c2ccc(Cl)c(Cl)c2)c2ccccc21,Potency,[1],10.9 µM (active)
same,Potency,[2],21.9 µM (active)
same,Potency,[3],23.7 µM (active)
same,Potency,[4],15.5 µM (active)
Oc1cccc(-c2c3nc(c(-c4cccc(O)c4)c4ccc([nH]4)c(-c4cccc(O)c4)c4nc(c(-c5cccc(O)c5)c5ccc2[nH]5)CC4)C=C3)c1,Potency,[5],26.6 µM (active)
NCCCC(=O)O,outcome,[6],inactive
CCC(CC)(NC(=O)C(C)C)C(=O)N[C@@H](CCCN=C(N)N)C(=O)NC1(C(=O)NC(c2ccc(F)cc2)c2ccc(F)cc2)CCCC1,outcome,[7],inactive
